Legend:
Assay in all cases: PBM binding z-score (relative to random genomic background probes); higher = stronger binding; sequences stand for … in GC…GCGATTGACAGCGTAGAATGAAGG
[1] = test system: PPARg:RXRa DBDmut IVT, anti-RXR (DBD mutation: RXRa K156A/R161A, NR concentration 270 nM, RXRa partner concentration 90 nM)
Procedure, shortened: (§1)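 Random background probes are the reference for binding z-scores. These scores derive from regression-normalized fluorescence on custom Agilent 4×180K protein-binding microarrays incubated 1 h with ligand-free nuclear receptor dimers. Binding was detected with antibodies against each partner (one per run).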

[2] = test system: PPARg:RXRa IVT, anti-PPARg (NR concentration 270 nM, RXRa partner concentration 90 nM)
Procedure, shortened: as §1

[3] = test system: PPARg DBDmut:RXRa IVT, anti-PPARg (DBD mutation: PPARg1 K132A/R137A, NR concentration 270 nM, RXRa partner concentration 90 nM)
Procedure, shortened: as §1

[4] = test system: PPARg DBDmut IVT, anti-PPARg (DBD mutation: PPARg1 K132A/R137A, NR concentration 270 nM)
Procedure, shortened: as §1

[5] = test system: PPARg homodimer (NR concentration 180 nM)
Procedure, shortened: as §1

[6] = test system: PXR:RXRa (NR concentration 270 nM, RXRa partner concentration 90 nM)
Procedure, shortened: as §1

[7] = test system: PXR homodimer (NR concentration 270 nM)
Procedure, shortened: as §1

[8] = test system: RARa:RXR (NR concentration 270 nM, RXRa partner concentration 90 nM)
Procedure, shortened: as §1

[9] = test system: RARa homodimer (NR concentration 270 nM)
Procedure, shortened: as §1

[10] = test system: RARb:RXRa (NR concentration 270 nM, RXRa partner concentration 90 nM)
Procedure, shortened: as §1

[11] = test system: RARb homodimer (NR concentration 270 nM)
Procedure, shortened: as §1

[12] = test system: RARg:RXRa (NR concentration 270 nM, RXRa partner concentration 90 nM)
Procedure, shortened: as §1

[13] = test system: RARg homodimer (NR concentration 270 nM)
Procedure, shortened: as §1

[14] = test system: RXRa DBDmut IVT, anti-RXR (DBD mutation: RXRa K156A/R161A, NR concentration 90 nM)
Procedure, shortened: as §1

[15] = test system: RXRa homodimer (NR concentration 180 nM)
Procedure, shortened: as §1

[16] = test system: THRa:RXRa (NR concentration 90 nM, RXRa partner concentration 90 nM)
Procedure, shortened: as §1

[17] = test system: THRa homodimer (NR concentration 90 nM)
Procedure, shortened: as §1

[18] = test system: VDR:RXRa (NR concentration 270 nM, RXRa partner concentration 90 nM)
Procedure, shortened: as §1

[19] = test system: VDR homodimer (NR concentration 270 nM)
Procedure, shortened: as §1

Row | Sequence | PBM binding z-score [1] | PBM binding z-score [2] | PBM binding z-score [3] | PBM binding z-score [4] | PBM binding z-score [5] | PBM binding z-score [6] | PBM binding z-score [7] | PBM binding z-score [8] | PBM binding z-score [9] | PBM binding z-score [10] | PBM binding z-score [11] | PBM binding z-score [12] | PBM binding z-score [13] | PBM binding z-score [14] | PBM binding z-score [15] | PBM binding z-score [16] | PBM binding z-score [17] | PBM binding z-score [18] | PBM binding z-score [19]
1 | CGAACGAGGGCATGAGTTGCTAGCAAATGCCGAT | 3.04 | 1.87 | -0.188 | -0.705 | -0.0181 | 0.336 | -0.327 | 0.293 | -0.816 | 1.82 | 0.64 | 1.05 | 1.42 | 2.17 | 0.709 | 1.11 | -0.232 | 0.671 | 1.05
2 | ACTTACGGGTCAACGAGGTTATAGCTCGCGTATA | 3.43 | 4.16 | 1.04 | 0.353 | 3.06 | 5.45 | 2.82 | 5.16 | 0.0894 | 4.36 | 3.51 | 5.67 | 5 | 2.85 | 5.91 | 4.18 | 1.02 | 7.8 | 3.7
3 | ATCTCTAGGTAACAAGTTCCGTGAAAGAGAGGAC | 3.05 | 2.66 | 0.253 | 1.32 | 0.831 | -0.111 | 0.636 | 0.015 | 0.906 | 0.274 | 0.549 | 0.357 | 0.586 | -0.202 | 0.164 | 0.983 | 0.899 | – | 0.475
4 | ACATACAGGTGAGTGAAGGTAACTCAGCTGGACG | 2.31 | 2.03 | 0.417 | 0.188 | 0.393 | 0.304 | -0.247 | 0.687 | -0.0591 | 0.763 | 0.773 | 1.2 | 0.903 | 0.0119 | 0.795 | 2.21 | -0.215 | 0.0169 | 0.00472
5 | ACTTACGGGTCAAAGAGGTTATAGCACGCGTATA | 3.17 | 3.85 | 1.03 | 1.26 | 3.6 | 4.91 | 2.73 | 4.84 | 1.4 | 3.99 | 3.42 | 5.32 | 4.72 | 2.54 | 6.31 | 3.45 | 0.218 | 7.09 | 3.59
6 | TCTTGTAGATCAATAGAGGTTAATAAAGTGCGCT | 1.47 | 1.13 | 0.628 | 0.945 | 0.295 | 2.84 | 0.364 | 1.63 | 0.341 | 0.772 | 1.15 | 0.715 | 0.545 | 0.551 | 1.33 | 2.36 | -0.525 | 1.84 | 0.459
7 | TCTGCTAGGTCAACGATGGTCATCTAATCTGCTA | 4.28 | 4.02 | 0.183 | 0.11 | 0.637 | 2.1 | -0.415 | 2.56 | -0.306 | 4.09 | 3.5 | 4.05 | 4.69 | 1.07 | 2.9 | 3.45 | 0.805 | 2.16 | -0.118
8 | TCATATAGGTAAAAGGTGAAAGTTGGTGTGGTAA | 5.28 | 5.23 | 1.91 | 1.67 | 2.39 | 2.16 | 0.944 | 3.3 | 2.02 | 2.09 | 2.19 | 2.24 | 0.981 | 1.89 | 3.27 | 1.9 | 0.96 | 1.88 | 0.577
9 | ACAGACAGGTGACTGAAGGTAACTCAGCTGGACG | 0.539 | 0.434 | 0.745 | -0.576 | -0.875 | -0.321 | -0.503 | 0.0913 | -0.597 | 0.563 | 0.000361 | 0.5 | 0.509 | -0.793 | 0.654 | 1.94 | -0.751 | -0.404 | -0.657
10 | TCTTGTAGATCAGCAGGTCAAGAAAGCTGGCCAA | 1.57 | 1.61 | -0.677 | -0.699 | 0.129 | 1.6 | -0.4 | 2.18 | -0.58 | 2.01 | 2.13 | 2.22 | 1.55 | 0.289 | 2.05 | 1.89 | 0.0646 | 1.17 | 0.194
11 | CAGCCTAGGTCAGGGCAAGTATAGGAGGAACGTT | 1.79 | 2 | -0.618 | -1.17 | 0.755 | 0.56 | -0.274 | 1.19 | -0.273 | 3.7 | 2.89 | 3.37 | 4.42 | 0.0937 | 2.07 | 2.2 | 0.481 | 0.782 | -0.0774
12 | GCTGCTAGGTCAGGTTGCTCAGCTAACGGGTACG | 2.92 | 2.01 | -0.97 | -0.836 | 0.251 | -0.00315 | -0.858 | 0.655 | -0.624 | 3.17 | 2.14 | 2.32 | 2.99 | 0.623 | 0.855 | 1.49 | 0.194 | 0.0611 | 0.297
13 | GGAACGAGGGCATAGTTGATAGCATCTGTCGACG | 2.46 | 2.41 | -0.0516 | -0.265 | 0.109 | 0.17 | -0.0429 | 0.19 | -0.571 | 1.39 | 0.536 | 0.949 | 1.22 | 2.25 | 1.02 | 0.72 | -0.185 | 0.655 | 1.18
14 | ATATGTAGGTTATTGGGTCATTCAGTTTGCGCAT | 7.67 | 8.16 | 4.52 | 3.64 | 4.1 | 3.06 | 4.6 | 3.36 | 2.83 | 2.5 | 3.06 | 3.09 | 2.45 | 1.61 | 2.89 | 2.85 | 2.41 | 4.55 | 3.17
15 | GCTATTAGTTGAACGGGCAACCGAATGATTCTCG | 0.443 | -0.481 | -1.02 | -0.0789 | -0.518 | -0.435 | -0.664 | -0.533 | -0.461 | 0.14 | -0.0848 | -0.133 | 0.229 | 0.557 | -0.15 | -0.33 | -0.617 | – | -0.439

Reference: the supplement of paper PMC6555819
